An excerpt weighted towards active compounds, which were near 2.6% of everything screened.
TROY NFkB inh = TROY signaling inhibition; Q293 LMP1-TROYcd NF-kB luciferase reporter, 4 h; inhibition, % at 10 µM; 360,000 tested, 0.98% active;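 active = compounds whose plate-normalised and pattern-corrected inhibition of the luciferase reporter signal at the single screening dose is 50% or more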
TWEAK Fn14 block = inhibitors of TWEAK-Fn14 interaction signaling; TWEAK-stimulated Fn14 reporter cells, luciferase luminescence, 8 h; 360,000 tested, 2% active; inhibition, % at 10 µM; in the data active = inhibition above about 50%
aDG glyco up = alpha-DG glycosylation activation; Pro5-aDG cells, alpha-DG glycosylation AlphaScreen (IIH6); 0% Pro5, 100% B10-LARGE cell signal; activation, % at 10 µM; 360,000 tested, 0.22% active; AID 624168;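 active = activation of at least 8% versus controls, or a plate z-score of at least 8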;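 note: Pro5 are CHO cells carrying HIG-tagged alpha-DG that lacks glycosylation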
HSP90 inh = blocks HSP90-mediated luciferase refolding in reticulocyte lysate. Rabbit reticulocyte lysate, luciferase refolding luminescence, 3 h. inhibition, % at 5.6 µM. 290,000 tested, 0.91% active. AID 1789;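 active = inhibition above the screen-wide mean plus 3 SD, computed separately per campaign, cut at about 16% in these data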;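 note: 0% = DMSO wells and 100% = 60 µM geldanamycin wells; inhibitors lower the luminescence because luciferase stays unfolded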
LGR2 antag = Drosophila LGR2 receptor signaling inhibition; AID 720647; 380,000 tested, 0.35% active; HEK293 LGR2, CRE-luciferase, bursicon-stimulated, 4 h; inhibition, % at 9.99 µM;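 active = drop in luminescence signal, shown as inhibition above about 50% in the replicate tests, limit read from the data, passing the limit was not always enough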;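 note: agonist challenge used bursicon conditioned medium at about half maximal strength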
EBV LMP1 NFkB = reduces LMP1-driven NF-kappaB luciferase signal | LMP1-induced NF-kappaB luciferase reporter cells, luminescence | inhibition, % at 12.5 µM | 350,000 tested, 0.69% active; in the data active = inhibition above about 41%;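 note: 0% = neutral control wells and 100% = reference inhibitor control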
HSP90 confirm = HSP90 inhibition, confirmation assay; inhibition, % at 5.9 µM; rabbit reticulocyte lysate, luciferase refolding luminescence, 3 h; 2,300 tested, 64% active; AID 1846; shares compounds with HSP90 inh; in the data active = inhibition above about 18%;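 note: 0% = vehicle wells and 100% = reference inhibitor wells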
FLuc counter = firefly luciferase inhibition, HSP90 counter-screen; purified native firefly luciferase, luminescence; shares compounds with HSP90 inh; inhibition, % at 5.9 µM; 2,300 tested, 48% active;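 active = inhibition above the mean inhibition of all tested sample wells plus 3 SD, cut at about 10% in these data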;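 note: 0% = DMSO with luciferase and 100% = wells lacking luciferase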
Target sequence (P08659 whole entry, looked up): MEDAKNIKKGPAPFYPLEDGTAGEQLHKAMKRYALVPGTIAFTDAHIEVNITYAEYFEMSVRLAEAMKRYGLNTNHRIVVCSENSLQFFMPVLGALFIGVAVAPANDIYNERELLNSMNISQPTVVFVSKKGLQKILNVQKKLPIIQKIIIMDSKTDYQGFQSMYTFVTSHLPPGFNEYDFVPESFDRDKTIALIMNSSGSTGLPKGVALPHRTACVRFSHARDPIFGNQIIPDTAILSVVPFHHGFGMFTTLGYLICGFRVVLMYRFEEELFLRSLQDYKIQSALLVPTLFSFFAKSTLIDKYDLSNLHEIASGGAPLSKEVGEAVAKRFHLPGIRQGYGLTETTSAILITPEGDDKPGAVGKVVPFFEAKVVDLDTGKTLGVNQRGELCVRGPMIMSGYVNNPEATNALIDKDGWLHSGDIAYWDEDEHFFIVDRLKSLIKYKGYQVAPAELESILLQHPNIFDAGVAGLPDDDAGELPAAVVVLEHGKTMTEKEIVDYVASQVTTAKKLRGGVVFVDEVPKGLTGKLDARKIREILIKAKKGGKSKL
Starred values were filed as active, the others as inactive; nt = no result given.

SMILES | TROY NFkB inh | TWEAK Fn14 block | aDG glyco up | HSP90 inh | LGR2 antag | EBV LMP1 NFkB | HSP90 confirm | FLuc counter
Cc1cc(C(=O)Cn2nnc3ccccc3c2=O)c(C)n1Cc1cccs1 | -9 | -9 | 0 | 35* | nt | -31 | 53* | 45*
CCc1ccc(/C=C2\SC(=S)N(CCCC(=O)NCCCN3CCOCC3)C2=O)cc1 | 18 | -27 | 0 | nt | -28 | 36 | nt | nt
O=C(CSc1nc2ccccc2c(=O)n1NC(=O)c1ccccc1)c1ccc(Cl)cc1 | 21 | 34 | 0 | 24* | nt | -7 | -5 | -25
CC(C)NC(=O)N(C)C[C@@H]1OCCCC[C@H](C)Oc2ccc(NS(=O)(=O)c3cn(C)cn3)cc2C(=O)N([C@H](C)CO)C[C@@H]1C | nt | nt | nt | nt | -11 | nt | nt | nt
C[C@H](CO)N1C[C@H](C)[C@@H](CN(C)C(=O)C2CC2)Oc2cc(-c3cccnc3)ccc2S1(=O)=O | nt | nt | nt | nt | -2 | nt | nt | nt
CCOC(=O)c1nc(N/N=C/c2ccccc2)sc1Br | -29 | 7 | 0 | 21* | -4 | -14 | 28* | -24
Cc1csc(NC(=O)C2COc3ccccc3O2)n1 (configuration not stated) | 44 | 78* | 0 | 46* | nt | 1 | 63* | 56*
O=C(C[C@@H]1CC[C@H](NC(=O)Nc2cc(F)ccc2F)[C@H](CO)O1)Nc1ccc(-c2ccccc2)cc1 | nt | nt | nt | nt | -1 | nt | nt | nt
Cc1cc(NC(=O)C2CCCN(S(=O)(=O)c3c(C)noc3C)C2)no1 (configuration not stated) | -14 | 8 | 0 | -1 | -25 | 1 | nt | nt
CC(C)NC(=O)N1Cc2cc(C(=O)NC3CCCCC3)nc(-c3cccc(-c4cccnc4)c3)c2[C@H]1CCO | nt | nt | nt | nt | 10 | nt | nt | nt
COCCn1c(C)cc(C(=O)CSc2n[nH]c(N)n2)c1C | 2 | -5 | 0 | -3 | nt | -4 | nt | nt
Cc1ccc(N2Cc3ccccc3C2=O)cc1 | -14 | 53* | 0 | 31* | 1 | 14 | 37* | 28*
CCc1nnc(NC(=O)CN2CCN(Cc3cccc(Cl)c3)CC2)s1 | 1 | 0 | 0 | 2 | -18 | -5 | nt | nt
O=C1CN(S(=O)(=O)Cc2ccccc2)C[C@H]2[C@@H](c3ccc(C#Cc4ccccc4)cc3)[C@H](CO)N12 | nt | nt | nt | nt | -11 | nt | nt | nt
CC(=O)NCCN=Cc1sc2ccccc2c1O | 37 | -5 | 0 | 20* | nt | -16 | 3 | -8
CC(=O)c1cc(-c2ccccc2)n(CCC(=O)NC2CCCCC2)c1C | 23 | 0 | 0 | 27* | -16 | -5 | 1 | -4
O=C(Nc1nnc(SCC(=O)N2CCCCC2)s1)c1ccc(F)cc1F | -21 | -6 | 0 | 51* | -10 | 1 | 0 | -25
CC(C)NC(=O)Nc1ccc2c(c1)C(=O)N([C@@H](C)CO)C[C@H](C)[C@@H](CN(C)C(=O)NC(C)C)O2 | nt | nt | nt | nt | 4 | nt | nt | nt
CC(C)NC(=O)Nc1ccc2c(c1)C(=O)N([C@@H](C)CO)C[C@@H](C)[C@@H](CN(C)C(=O)NC(C)C)OCCCC[C@H](C)O2 | nt | nt | nt | nt | -3 | nt | nt | nt
Cc1nn(C)c(C)c1/C=C(/C(=O)C(C)(C)C)n1cncn1 | -4 | 12 | 0 | 3 | 23 | -3 | nt | nt
c1ccc(-c2nc(-c3nccc4ccccc34)oc2-c2ccccc2)cc1 | 60* | 73* | 0 | 23* | 60* | 1 | 28* | 35*
CCOc1ccc(-c2[nH]ncc2-c2ccc(Cl)cc2)c(O)c1 | -4 | -1 | 0 | -5 | -2 | 3 | nt | nt
CN(C)CC(=O)Nc1ccc2c(c1)[C@H]1C[C@@H](CC(=O)NCc3ccc(-c4ccccc4)cc3)O[C@@H](CO)[C@H]1O2 | nt | nt | nt | nt | -5 | nt | nt | nt
S=C(NCCc1ccccn1)NC1CCCCC1 | -42 | -24 | 0 | 23* | -5 | -5 | 1 | -11
C[C@@H](C(=O)Nc1ccc2c(c1)OCCO2)n1c(=O)[nH]c2ccccc2c1=O | 84* | 94* | 0 | 54* | 16 | 43* | 66* | 69*
SMILES | TROY NFkB inh | TWEAK Fn14 block | aDG glyco up | HSP90 inh | LGR2 antag | EBV LMP1 NFkB | HSP90 confirm | FLuc counter
O=C(c1cccc(-c2ccccc2F)c1)N1CC[C@@H](N2CCC(O)CC2)[C@H](O)C1 | 5 | -3 | 0 | 84* | 28 | 12 | 4 | -4
C[C@H](CO)N1C[C@H](C)[C@@H](CN(C)Cc2cccnc2)Oc2ncc(-c3cccc(F)c3)cc2C1=O | nt | nt | nt | nt | 27 | nt | nt | nt
NC(=O)c1cc([N+](=O)[O-])ccc1NCc1ccc(F)cc1 | -55 | -2 | 0 | nt | -24 | 17 | nt | nt
O=C1c2ccccc2S(=O)(=O)N1Cc1nc2ccccc2s1 | 79* | 103* | 0 | 37* | nt | 76* | 21* | -5
N#Cc1cccc(-c2ccc3c(c2)[C@@H]2[C@@H](CCN2C(=O)c2ccncc2)[C@@H](CO)N3)c1 | nt | nt | nt | nt | -24 | nt | nt | nt
c1ccc(-n2cnc3cc(NCc4ccccn4)ccc32)cc1 | 42 | 57* | 0 | 18* | -32 | 13 | 18* | 3
C/C(=N\NC(=O)c1ccoc1C)c1ccccc1 | 49 | 20 | 0 | 20* | -63 | nt | -2 | -22
CCCc1nn(C)c(C(=O)Nc2cccc(Cl)c2)c1Cl | 70* | 78* | 0 | 26* | -5 | 2 | 35* | 36*
COc1ccc(C(=O)Nc2ccc3ccccc3c2)cc1 | 32 | 72* | 0 | 34* | 74* | -4 | 63* | 53*
Cc1ccc(-c2cc3c(nn2)-c2ccccc2C3=O)cc1 | 75* | 96* | 0 | 28* | 92* | 65* | 75* | 89*
O=C(NCCc1ccccc1)c1ccccc1Cl | 31 | 78* | 0 | 43* | 58* | 46* | 58* | 50*
CN1C(=O)c2cc(NC(=O)C3CC3)ccc2OC[C@@H]2O[C@@H](CC(=O)O)CC[C@H]21 | nt | nt | nt | nt | 10 | nt | nt | nt
C[C@]12c3[nH]c4ccc(Cl)cc4c3CCN1C(=O)[C@@H](CC(=O)NCC13CC4CC(CC(C4)C1)C3)C[C@@H]2C(=O)N1CCOCC1 | 39 | 42 | 0 | nt | -2 | -3 | nt | nt
CCc1nc2ccc(C(=O)O)cc2nc1CC | -12 | 18 | 0 | 75* | -5 | -21 | 63* | 51*
Fc1ccc(C2CC(c3ccc(F)cc3)n3ncnc3N2)cc1 (configuration not stated) | -5 | -8 | 0 | 0 | nt | 10 | nt | nt
CCOC(=O)Cc1csc(NC(=S)NC(=O)c2ccc(C)cc2)n1 | 26 | 68* | 0 | 36* | -6 | -3 | 40* | -14
CC(C)NC(=O)N(C)C[C@@H]1Oc2c(NC(=O)Nc3ccc4c(c3)OCO4)cccc2C(=O)N([C@H](C)CO)C[C@@H]1C | nt | nt | nt | nt | -9 | nt | nt | nt
COc1ccc(C(=O)Nc2nc3ccccc3[nH]2)cc1 | 69* | 89* | 0 | 74* | 90* | 55* | 86* | 80*

Screening data as filed in PubChem BioAssay.
